# Compound activity from PubChem BioAssay.
# Most compounds without a hit are left out; they make up all but 2.4% or so of the library.
# Pol beta inh – inhibitors of human DNA polymerase beta | P06746 | Pol beta primer extension/strand displacement, fluorescence kinetic | Potency, µM (series often up to 114 µM), without a hit: at the highest dose activity change, negative = inhibition, most hits filed as inhibitors | 340,000 tested, 1.3% active | AID 485314; further: on the % scale 0 is the no-effect control and ±100 the full control effect
#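 Kinetic readout of DNA synthesis with strand displacement by Pol beta. Compound and 10 nM enzyme sit 15 min at room temperature; 50 nM substrate starts the reaction, read immediately and at 10 min.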
# Pol kappa inh-1 – blocks human DNA polymerase kappa activity; purified Pol kappa, fluorescent DNA synthesis assay, 10 min; Q9UBT6; AID 588579; 400,000 tested, 0.53% active; Potency, µM (doses to about 107 µM), for inactives: top-dose activity, negative = inhibition, most hits filed as inhibitors; further: on the % scale 0 is the no-effect control and ±100 the full control effect
#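 50 nM final substrate added after 15 min RT preincubation of 10 nM Pol kappa with compound; fluorescence read at 0 and 10 min.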
# FEN1 inh-1 – human FEN1 inhibition; Recombinant FEN1 flap cleavage, fluorescence, 15 min; AID 588795; Potency, µM (top dose mostly 114 µM), for the others: at the highest dose activity change, negative = inhibition, usual class: inhibitors; 390,000 tested, 0.35% active; further: on the % scale 0 is the no-effect control and ±100 the full control effect; nearly all actives have a fitted effect of over 65% in size
#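 Enzyme 10 nM, 15 min RT preincubation with compound; start with substrate 50 nM final; reads at 0 and 15 min; qHTS titration, four-parameter Hill fit.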
# Pol iota inh – DNA polymerase iota (human) inhibition; Q9UNA4; Pol iota fluorescent replication assay, 10 min; Potency, µM (highest dose often 115 µM), for inactives: at the highest dose activity, negative = inhibition, hits mostly inhibitors; 390,000 tested, 1% active; AID 588590
#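 Fluorescent replication assay read twice, at 0 min and 10 min after adding 50 nM (final) substrate. Enzyme (10 nM) and compounds were first incubated 15 min at room temperature; enzyme-free buffer wells were negative controls.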
# Pol eta inh-1 – DNA polymerase eta (human) inhibition | Q9Y253 | recombinant Pol eta, fluorescent DNA replication assay | Potency, µM (series often up to 114 µM), for inactives: at the highest dose activity change, negative = inhibition, usual class: inhibitors | 390,000 tested, 1.2% active | AID 588591; further: on the % scale 0 is the no-effect control and ±100 the full control effect
#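 Pol eta (10 nM) was preincubated with compounds for 15 min at room temperature, after which fluorescent replication substrate (50 nM final) was added to start the reaction. Fluorescence was read kinetically at 0 and 10 min.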
# WRN helicase inh – blocks human WRN helicase | Q14191 | WRN helicase unwinding, fluorescent forked duplex, kinetic | Potency, µM (titrated, usually from 114 µM), for the others: top-dose activity change, negative = inhibition, usual class: inhibitors | 360,000 tested, 0.46% active; further: on the % scale 0 is the no-effect control and ±100 the full control effect; nearly all actives have a fitted effect of over 55% in size
# Target sequence (Q14191 whole entry, looked up): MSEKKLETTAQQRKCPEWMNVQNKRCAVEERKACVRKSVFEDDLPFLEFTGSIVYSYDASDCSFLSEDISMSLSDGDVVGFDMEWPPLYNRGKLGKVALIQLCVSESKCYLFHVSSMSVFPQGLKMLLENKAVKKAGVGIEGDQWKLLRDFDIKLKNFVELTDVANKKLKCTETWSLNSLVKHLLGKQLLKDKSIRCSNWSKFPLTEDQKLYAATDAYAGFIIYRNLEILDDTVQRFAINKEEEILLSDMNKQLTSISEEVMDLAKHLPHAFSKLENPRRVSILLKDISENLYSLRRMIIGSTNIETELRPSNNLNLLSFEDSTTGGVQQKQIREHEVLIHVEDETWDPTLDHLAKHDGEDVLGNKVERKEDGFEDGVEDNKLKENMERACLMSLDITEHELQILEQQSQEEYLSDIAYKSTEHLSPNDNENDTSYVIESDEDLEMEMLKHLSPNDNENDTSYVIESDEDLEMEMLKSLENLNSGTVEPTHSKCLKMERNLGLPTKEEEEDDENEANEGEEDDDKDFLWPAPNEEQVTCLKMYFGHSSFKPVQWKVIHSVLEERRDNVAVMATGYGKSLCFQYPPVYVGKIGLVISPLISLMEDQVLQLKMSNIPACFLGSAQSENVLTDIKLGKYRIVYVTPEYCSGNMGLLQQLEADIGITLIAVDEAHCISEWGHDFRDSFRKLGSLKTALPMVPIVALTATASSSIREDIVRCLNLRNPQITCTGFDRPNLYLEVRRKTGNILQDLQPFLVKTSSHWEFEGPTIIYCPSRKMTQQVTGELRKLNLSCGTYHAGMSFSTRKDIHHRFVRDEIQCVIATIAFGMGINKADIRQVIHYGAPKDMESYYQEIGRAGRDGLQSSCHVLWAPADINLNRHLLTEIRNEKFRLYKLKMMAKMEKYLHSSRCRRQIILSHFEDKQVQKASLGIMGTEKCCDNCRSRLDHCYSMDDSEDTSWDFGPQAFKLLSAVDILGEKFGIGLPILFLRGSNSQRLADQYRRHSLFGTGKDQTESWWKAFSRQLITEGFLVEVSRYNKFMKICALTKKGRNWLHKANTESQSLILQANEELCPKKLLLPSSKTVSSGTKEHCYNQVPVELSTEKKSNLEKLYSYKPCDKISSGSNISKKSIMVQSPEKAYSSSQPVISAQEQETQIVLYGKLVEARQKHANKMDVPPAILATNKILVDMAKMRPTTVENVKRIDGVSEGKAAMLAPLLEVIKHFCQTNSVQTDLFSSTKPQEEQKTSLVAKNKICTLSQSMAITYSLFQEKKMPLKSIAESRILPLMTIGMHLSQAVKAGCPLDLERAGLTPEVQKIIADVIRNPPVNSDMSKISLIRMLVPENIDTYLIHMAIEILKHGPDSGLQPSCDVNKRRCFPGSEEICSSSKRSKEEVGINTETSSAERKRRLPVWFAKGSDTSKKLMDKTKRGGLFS
#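 WRN at 20 nM final was preincubated with compound for 15 min at room temperature; reaction started with 100 nM forked duplex oligonucleotide carrying fluorophore and quencher plus 2 mM ATP (final). Unwinding followed kinetically by red fluorescence (ex 525/em 598 nm).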
# TbPGK inh – TbPGK inhibition, hit validation | shares compounds with Pol kappa inh-1 | Potency, µM (highest dose often 57.5 µM), for inactives: at the top dose activity change, negative = inhibition, most hits filed as inhibitors | 500 tested, 79% active | TbPGK coupled GAPDH assay, Kinase-Glo luminescence | AID 686980; further: on the % scale 0 is the no-effect control and ±100 the full control effect; nearly all actives have a fitted effect of over 65% in size
# Pol iota confirm – Inhibitors of human DNA polymerase iota, confirmation | shares compounds with Pol kappa inh-1 | Pol iota primer extension, TAMRA/BHQ fluorescence | Potency, µM, hits mostly inhibitors | 1,500 tested, 77% active | AID 720496
# Pol kappa inh-2 – confirmation of human DNA polymerase kappa inhibitors; purified Pol-kappa, fluorescent strand-displacement substrate; 920 tested, 76% active; shares compounds with Pol eta inh-1; Potency, µM, actives largely listed as inhibitors
# Pol eta inh-2 – Pol eta (human) inhibition, cherry-pick confirmation | Pol eta primer extension, TAMRA/BHQ fluorescence, 10 min | Potency, µM, most hits filed as inhibitors | shares compounds with Pol eta inh-1 | 2,600 tested, 64% active
# FEN1 inh-2 – FEN1 inhibition, cherry-pick retest; FEN1 flap cleavage, TAMRA/BHQ2 fluorogenic DNA substrate; 880 tested, 79% active; shares compounds with FEN1 inh-1; Potency, µM, usual class: inhibitors; further: nearly all actives have a fitted effect of over 60% in size
# * hit, by the source's call; ? = inconclusive; · = no result shown; [ ] = remark or other dose. The call rests on the fitted dose curve; in most records, active means well fitted curve in the direction sought with a large enough effect; inconclusive means small, poorly fitted or top-dose-only effect, or another doubt; inactive means no such curve, though single readings can be large; an effect the other way counts as inactive or inconclusive. Potency means the concentration at half of the fitted maximal effect.
SMILES,Pol beta inh,Pol kappa inh-1,FEN1 inh-1,Pol iota inh,Pol eta inh-1,WRN helicase inh,Pol iota confirm,Pol eta inh-2,FEN1 inh-2,others
Cc1ccc(OCC(=O)c2cc(C)n(Cc3cccs3)c2C)c([N+](=O)[O-])n1,?,-23%,-2%,95%,-13%,4%,·,·,·,
C=C(C)C(=O)Nc1cccc(C2=NOC3(C2)C[C@H](C(N)=O)N(C(=O)c2ccccc2C(=O)c2ccccc2)C3)c1 (stereo partly drawn),8.9µM*,?,-4%,45µM*,5.6µM*,?,47*,19*,·,
COC(=O)C1=COC(OC2OC(CO)C(O)C(O)C2O)C2C1C=CC2(O)CO (stereo not drawn),20µM*,35µM*,-1%,40µM*,18µM*,-23%,34*,27*,?,TbPGK inh=8.2µM*
CC(C)C[C@H](NC(=O)[C@H](CCC(N)=O)NC(=O)[C@H](CCCCN)NC(=O)[C@H](CCC(N)=O)NC(=O)[C@@H](N)CCC(=O)O)C(=O)N[C@@H](CCC(N)=O)C(=O)O,·,9%[19.4 µM],·,·,·,·,·,·,·,
CN1CCN(c2ncc3nc(-c4cc(F)cc(F)c4)c(=O)n(CCC#N)c3n2)CC1,·,1%[60.1 µM],·,·,·,·,·,·,·,
S=C=Nc1ccc(N=C=S)cc1,·,-6%[19.4 µM],·,·,·,·,·,·,·,
O=C(O)C(c1ccccc1)N1C(=O)/C(=C\c2ccc(-c3ccc(Br)cc3)o2)SC1=S (stereo not drawn),?,?,20µM*,11µM*,?,?,42*,27*,76*,
Cc1ccc(S(=O)(=O)N2CCCCC2)cc1C(=O)Nc1ccc(S(=O)(=O)Nc2ncccn2)cc1,?,79µM*,?,40µM*,14µM*,?,42*,30*,·,
C=CCc1cccc2cc(C(=O)Nc3ccc(S(=O)(=O)Nc4nnc(CC)s4)cc3)c(=O)oc12,-1%,-14%,40µM*,8.9µM*,10µM*,-32%,?,30*,85*,Pol kappa inh-2=38*
Clc1ccccc1Nc1nc2ccccc2o1,·,-13%,2%,9%,-5%,8%,·,·,·,
CN1/C(=C/C(=O)COC(=O)CN2C(=O)C3CC=CCC3C2=O)C(C)(C)c2ccccc21 (stereo not drawn),·,-15%,-24%,-20%,-11%,0%,·,·,·,
COCCCNc1c2c3c(cccc3[nH]c1=O)C(=O)c1ccccc1-2,25µM*,?,79µM*,?,?,28µM*,?,?,60*,Pol kappa inh-2=?
Cc1nc2c(nc1C)C(=O)c1ccccc1C2=O,·,-15%,-4%,13%,?,-9%,·,·,·,
O=C(Nc1ncnc2nc[nH]c12)c1ccccc1,·,11%,-7%,55%,·,·,·,·,·,
COc1cc(/C=N/N2C(=O)CSC2=S)cc(Br)c1O,35µM*,40µM*,79µM*,?,25µM*,50µM*,?,67*,43*,Pol kappa inh-2=38*
c1ccc2nc3c(nc2c1)c1ccccc1n3CCN1CCOCC1,?,-24%,?,?,2%,0%[57.1 µM],·,·,?,
COc1ccc(NC(=O)c2nnn(CC(=O)Nc3c(C)cc(C)cc3C)c2N)cc1OC,14%,1%,-2%,34%,-2%,·,·,·,·,
O=C(Nc1ccc(Cl)c(C(F)(F)F)c1)C1CCN(S(=O)(=O)c2cccc3nonc23)CC1,-28%,?,?,?,-21%,·,·,·,·,
COC(=O)c1ccccc1-c1c2ccc(=N)cc-2oc2cc(N)ccc12,·,28µM*,28µM*,79µM*,50µM*,4.7µM*,24*,76*,67*,Pol kappa inh-2=47*
CN(CCC#N)C(=O)COC(=O)c1c2c(nc3ccccc13)/C(=C\c1ccco1)CC2,·,22µM*,50µM*,4µM*,11µM*,?,17*,34*,67*,
COc1ccc(-c2nc3cnc(N4CCOCC4)nc3n(Cc3cccs3)c2=O)cc1,·,-2%[60.1 µM],·,·,·,·,·,·,·,
COc1ccc(C2=C(C)C(N3CCN(c4ccc(OC)cc4)CC3)=NS2(=O)=O)cc1,12%,6%,6%,20%,4%,·,·,·,·,
CC1(OC(=O)c2ccc(Cl)nc2)C(=O)C=C2C=C3CCCN3C=C2C1=O (stereo not drawn),25µM*,50µM*,?,?,14µM*,?,67*,48*,·,
CCOC(=O)c1c2c(n(Cc3ccccc3)c1C)C(=O)C(=O)c1ccccc1-2,·,-24%,-16%,40µM*,8.9µM*,-10%,·,85*,·,
Cc1cc(C)c(S(=O)(=O)/N=C2/C=C(Sc3ncn[nH]3)C(=O)c3ccccc32)cc1C,79µM*,?,50µM*,1µM*,13µM*,22µM*,17*,24*,34*,
SMILES,Pol beta inh,Pol kappa inh-1,FEN1 inh-1,Pol iota inh,Pol eta inh-1,WRN helicase inh,Pol iota confirm,Pol eta inh-2,FEN1 inh-2,others
O=C(Cn1cc(SCc2ccc(F)cc2)c2ccccc21)N1CCCCC1,-3%,-15%,2%,5%,-16%,·,·,·,·,
CCCCN(CCCC)c1ccc(C=Nc2ccc(/C=C/c3ccnc4ccccc34)cc2)cc1C,·,2%,-7%,-11%,·,·,·,·,·,
CCc1cccc(-n2nnc(-c3nc(-c4ccc5c(c4)OCO5)no3)c2C)c1,1%,6%,2%,12%,·,·,·,·,·,
O=C(O)CSc1cc(NS(=O)(=O)c2ccc(Br)cc2)c2ccccc2c1O,89µM*,89µM*,?,7.1µM*,35µM*,50µM*,?,?,67*,Pol kappa inh-2=?
CCN(CC)CCOc1ccc2c(c1)C(=NO)c1cc(OCCN(CC)CC)ccc1-2,40µM*,?,13µM*,20µM*,?,35µM*,75*,·,8.5*,
CC1(C)C2CCC1(C)C(NC(=O)COC(=O)c1ccc(S(C)(=O)=O)c([N+](=O)[O-])c1)C2 (stereo not drawn),·,-9%,-21%,?,·,·,·,·,·,
CCn1cc(C(=O)N(C)c2cc(C)ccc2C)c2cc(OC)c(OC)cc2c1=O,?,-10%,14%,8%,-20%,·,·,·,·,
O=C(Nc1cccc(C(=O)OCc2cc(=O)n3c4c(sc3n2)CCCC4)c1)c1cccc(F)c1,1%,-8%[60.1 µM],-1%,21%,6%,·,·,·,·,
Cc1ccc(-n2nc(C(=O)N(C)Cc3ccccc3)c3c4ccccc4n(C)c3c2=O)cc1,35%,-9%,4%,-5%,-17%,·,·,·,·,
